Screening results as filed in PubChem.
TDP1 inh – qHTS Assay for Inhibitors of Tyrosyl-DNA Phosphodiesterase (TDP1) | Tyrosyl-DNA phosphodiesterase 1 (Homo sapiens), Q9NUW8 | recombinant TDP1, AlphaScreen DNA substrate cleavage | Potency, µM (series often up to 130 µM), without a hit: at the highest dose activity change, negative = inhibition, usual class: inhibitors | hit rate 0.28% among 350,000; also: potency is read from the fitted curve at half-maximal effect; % is scaled to controls: 0 for no effect and ±100 for the full control effect; nearly all actives have a fitted effect of over 40% in size
Target sequence (Q9NUW8 whole entry, looked up): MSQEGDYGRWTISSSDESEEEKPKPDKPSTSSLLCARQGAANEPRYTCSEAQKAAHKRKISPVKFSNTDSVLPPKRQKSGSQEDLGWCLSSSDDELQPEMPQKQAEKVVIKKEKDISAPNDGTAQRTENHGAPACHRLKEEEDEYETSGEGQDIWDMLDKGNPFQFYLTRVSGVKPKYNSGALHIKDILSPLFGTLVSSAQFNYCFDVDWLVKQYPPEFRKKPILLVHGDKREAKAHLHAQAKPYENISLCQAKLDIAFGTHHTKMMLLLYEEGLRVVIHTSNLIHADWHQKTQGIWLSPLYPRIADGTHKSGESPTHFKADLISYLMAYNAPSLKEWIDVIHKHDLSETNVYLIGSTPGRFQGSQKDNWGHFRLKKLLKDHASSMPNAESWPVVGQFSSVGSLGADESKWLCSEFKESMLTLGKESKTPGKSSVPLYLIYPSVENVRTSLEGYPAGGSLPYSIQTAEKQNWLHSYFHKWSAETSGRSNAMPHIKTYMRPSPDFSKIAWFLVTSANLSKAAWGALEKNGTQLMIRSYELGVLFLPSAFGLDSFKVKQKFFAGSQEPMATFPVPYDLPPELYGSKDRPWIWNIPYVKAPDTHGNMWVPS
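AlphaScreen read-out: signal falls as enzyme removes the 3' tyrosine-FITC from a 5'-biotinylated DNA oligo (15 nM, 5 min, RT). Enzyme was E. coli-made recombinant Tdp1 at 1 nM, exposed to compound for 15 min beforehand; beads 10 ug/ml, 10 min.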
TDP1 cell CPT – qHTS for Inhibitors of human tyrosyl-DNA phosphodiesterase 1 (TDP1): qHTS in cells in presence of CPT; chicken DT40 Tdp1-/-;hTDP1 cells + 20 nM CPT, ATP luminescence, 48 h; Potency, µM (top dose mostly 46.2 µM), for inactives: at the top dose activity change, negative = growth inhibition, hits mostly inhibitors; hit rate 12% among 420,000; AID 686979, 2013; also: potency is read from the fitted curve at half-maximal effect; % is scaled to controls: 0 for no effect and ±100 for the full control effect; nearly all actives have a fitted effect of over 55% in size
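Chicken DT40 Tdp1-/- cells stably complemented with human TDP1 were seeded at 400 cells/well in medium containing 20 nM camptothecin, exposed to pin-transferred compounds, and grown at 37 °C for at least 48 hr. Viability was read as ATP luminescence.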
TGFb inhibitor – qHTS for Inhibitors of TGF-b; HepG2 CAGA-GFP TGF-b/SMAD3 reporter, GFP fluorescence, 18 h; TGF-beta stimulated, 500 pg/mL final; Potency, µM (series often up to 46.1 µM), for inactives: at the highest dose activity, negative = inhibition, most hits filed as inhibitors; hit rate 1.2% among 410,000; AID 588855, 2011; also: potency is read from the fitted curve at half-maximal effect; % is scaled to controls: 0 for no effect and ±100 for the full control effect; nearly all actives have a fitted effect of over 65% in size
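HEPG2 CAGA-GFP cells (1000/well, DMEM with 1% FBS) were pre-incubated 2 h at 37 degrees C, given compound by pin tool, then stimulated with TGF-beta at 500 pg/mL final for 18 h before per-cell GFP fluorescence imaging.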
TDP1 cell noCPT – qHTS for Inhibitors of human tyrosyl-DNA phosphodiesterase 1 (TDP1): qHTS in cells in absence of CPT. DT40 Tdp1-/- hTDP1 cells, no CPT, ATP luminescence, 48 h. Potency, µM (series often up to 46.2 µM), for inactives: at the top dose activity change, negative = growth inhibition, actives largely listed as inhibitors. hit rate 15% among 420,000; also: potency is read from the fitted curve at half-maximal effect; % is scaled to controls: 0 for no effect and ±100 for the full control effect; nearly all actives have a fitted effect of over 55% in size
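Stably hTDP1-transfected Tdp1-null chicken DT40 cells were treated with library compounds minus camptothecin and grown for at least 48 hr at 37 °C, after which cellular ATP was quantified by luminescence.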
HepG2 viability – qHTS for Inhibitors of TGF-b: Cytotox Counterscreen. HepG2 CAGA-GFP viability, ATP luminescence, 18 h. Potency, µM (titrated, usually from 46.1 µM), for inactives: at the top dose activity change, negative = cytotoxicity, hits mostly cytotoxic. hit rate 0.76% among 410,000. AID 588856, 2011; also: potency is read from the fitted curve at half-maximal effect
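CellTiter-Glo luminescence gave cytotoxicity after 18 hours at 37 degrees C. The cells were HepG2 CAGA-GFP in 1% FBS DMEM, stimulated with 500 pg/mL TGF-beta after compound addition. %Activity was normalised to no-cell wells (complete cell-killing) and DMSO (no toxicity), and curves were fitted and classified.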
IL1B secr inh – qHTS for Inhibitors of Inflammasome Signaling: IL-1-beta AlphaLISA Primary Screen | THP-1 LPS/ATP IL-1B secretion, AlphaLISA, 16 h; stronger effect = lower value | activity change, % at 57.5 µM | hit rate 4.7% among 360,000; in the data active = activity change below about -50%; inconclusive = mostly about -30% to -49%; also: % is scaled to controls: 0 for no effect and ±100 for the full control effect
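THP-1 cells pretreated 1 hr with compounds (up to 57.5 uM final), then stimulated with LPS (250 ng/mL final) plus ATP (1.25 mM final); secreted IL-1B measured by AlphaLISA after 16 hr, decreased signal indicating inhibition.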
* marks the source's active call; other numbers are inactive results; ? = inconclusive; · = no result given; [ ] = another dose, or the depositor's remark. Shown are actives, neighbours in structure and some others; about 18% of the full set was active somewhere. Unless noted, calls follow the shape of the dose curve; as a rule, active = well fitted curve in the direction sought with a large enough effect; inconclusive = small, poorly fitted or top-dose-only effect, or another doubt; inactive = no such curve, though single readings can be large; an effect the other way counts as inactive or inconclusive.

SMILES | TDP1 inh | TDP1 cell CPT | TGFb inhibitor | TDP1 cell noCPT | HepG2 viability | IL1B secr inh
COC(=O)c1cc(Oc2ccc(Cl)cc2Cl)ccc1[N+](=O)[O-] | 18.7% | · | · | · | · | ·
Cc1cc(-c2ccc(C)c(S(=O)(=O)N3CCOc4ccc(Cl)cc43)c2)on1 | 0.0% | 20.6µM* | -27.2% | 13µM* | -29.6% | ·
Cc1ccc2c(CN3CC=C(c4ccccc4)CC3)cc(=O)oc2c1C | 8.2% | ? | 0.4% | 23.1µM* | -0.1% | 0.7
Cn1c(=O)oc2cc(S(=O)(=O)N3CCCC(C(=O)NCc4ccccc4Cl)C3)ccc21 (stereo unspecified) | 1.3% | -21.8% | -2.8% | -16.7% | 4.1% | ·
Oc1c(Cl)c(Cl)cc(Cl)c1Cl | 3.1% | · | · | · | · | ·
N#CCCN(C(=O)COC(=O)c1ccc2c(c1)NC(=O)CS2)c1ccc2c(c1)OCCO2 | 8.0% | -17.4% | 12.3% | ? | -19.2% | -2.7
CN(C)C1C(=O)C(C(N)=O)=C(O)[C@@]2(O)C(=O)C3=C(O)c4c(O)cccc4[C@@](C)(O)C3[C@H](O)C12 (stereo partly specified) | · | 8.41µM* | · | -69.9% | · | ·
CCC(C)C1NC(=O)C(C(C)=O)=C1O (stereo unspecified) | · | 16.4µM* | 5.5% | ? | 1.0% | 25.7
C[C@@]12CC[C@@H]3c4ccc(O)cc4C[C@H](CCCCCCCCCS(=O)CCCC(F)(F)C(F)(F)F)[C@H]3[C@@H]1CC[C@@H]2O (stereo partly specified) | 12.8%[56.1 µM] | -57.6% | · | 11.9µM* | · | ·
CCCCNC(C)(C)[P+](=O)O | · | -3.7% | · | 6.5% | · | ·
CC(C)CN1CC[C@@]2(CCCN(C(=O)c3ccncc3)C2)C1 | · | 13.6% | · | 0.4% | · | ·
COc1ccccc1NC(=O)c1oc2ccccc2c1NC(=O)c1ccccc1C(F)(F)F | 3.8% | 3.66µM* | 1.0% | 5.17µM* | -4.2% | ·
CCCCOc1ccc(CNC(=O)c2cc3n(n2)CCCN(Cc2ccc(C)cc2)C3=O)cc1 | 6.2% | 20.6µM* | ? | 13µM* | -1.5% | ·
NC(=O)NNc1ccccc1 | -3.1% | ? | · | ? | · | ·
CCCCNS(=O)(=O)c1ccc(OCC(=O)N2CCN(Cc3ccc4c(c3)OCO4)CC2)cc1 | 6.8% | 10.3µM* | -17.8% | ? | -18.9% | -28.6
O=S1(=O)N(CCN2CC=C(c3c[nH]c4cc(F)ccc34)CC2)c2cccc3c2N1CCC3 | 17.9%[56.1 µM] | 9.2µM* | ? | 16.4µM* | -45.3% | -58.8*
Cc1cc(OC(=O)c2ccco2)c2c3c(c(=O)oc2c1)CCC3 | 5.9% | ? | -3.4% | 23.1µM* | -10.4% | 0.0
CCCCCc1nc2ccccc2c(=O)n1-c1ccccc1[N+](=O)[O-] | -0.6% | ? | ? | 16.4µM* | -22.7% | -5.7
COc1ccccc1C(=O)Nc1ccc2nc(SCC(=O)N(C)c3ccccc3)sc2c1 | 3.6% | 18.4µM* | 0.9% | 11.6µM* | 9.5% | ·
COc1cc(/C=C/c2nc3ccccc3c(=O)n2-c2cccc(O)c2)ccc1O | ? | ? | 35.9% | 18.4µM* | 3.0% | -22.5
CN(C)[C@@H]1C(=O)C(C(N)=O)=C(O)[C@@]2(O)C(=O)C3=C(O)c4c(O)cccc4[C@@](C)(O)C3[C@H](O)C12 (stereo partly specified) | · | ? | 23.8% | 18.4µM* | -5.0% | 17.6
CNCC(N)C(=O)O (stereo unspecified) | 27.9% | · | · | · | · | ·
C[C@H](NC(=O)[C@@H](N)Cc1ccc(O)cc1)C(=O)NCC(=O)N(C)[C@@H](Cc1ccccc1)C(=O)N[C@H](CO)CCS(C)=O (stereo partly specified) | 3.7% | ? | · | -23.0%[4.12 µM] | · | ·
O=C(c1ccc2c3c(cccc13)CC2)C1CCCN(Cc2ncc[nH]2)C1 (stereo unspecified) | 8.6% | ? | ? | ? | -35.1% | ?
CC(C)COP(=O)(OCC(C)C)C(Nc1ccccc1)c1ccccc1 (stereo unspecified) | 1.4% | ? | ? | ? | -171.0% | -57.5*
SMILES | TDP1 inh | TDP1 cell CPT | TGFb inhibitor | TDP1 cell noCPT | HepG2 viability | IL1B secr inh
COc1cc(/C=C/c2nc3ccccc3c(=O)n2-c2ccccc2O)ccc1O | · | ? | 7.2% | ? | -4.1% | -65.8*
O=C1CCCCC1CN1CCCCC1 (stereo unspecified) | 4.2% | ? | · | -29.6% | · | ·
c1cc(CN2CC3(CCNCC3)C2)ccn1 | · | -12.6% | · | -16.3% | · | ·
Cc1ccc([C@H]2C[C@@H](O)[C@H](n3cc(COC(=O)c4ccccc4)nn3)CN2C(=O)C2CCCCC2)cc1 | · | -23.2% | 4.1% | ? | -20.8% | -26.1
COc1cccc(N2CCN(c3c4c(nc5nncn35)CCC4)CC2)c1 | 7.0% | 23.1µM* | · | 8.2µM* | -14.6% | ·
COc1ccc(CC(N)c2csc(NC(=O)Nc3ccccc3Oc3ccccc3)n2)cc1 (stereo unspecified) | · | ? | ? | 16.4µM* | 10µM* | ?
O[C@@H]1[C@@H]2O[P@@](O)(=S)OC[C@H]2O[C@H]1n1cnc2cc(Cl)c(Cl)cc21 | -5.6% | · | · | · | · | ·
CN(C)C(=O)Oc1ccc(C(=O)c2ccccc2)cc1 | -1.6%[56.1 µM] | -5.5% | -12.6% | -7.5% | -20.4% | -5.7
COc1ccc(S(=O)(=O)Nc2ccccc2OC)cc1N=Nc1c(O)[nH]c(=S)[nH]c1=O | ? | ? | ? | ? | -61.7% | 0.1
Nc1cc(C(=O)Nc2ccc(Cl)cc2)ccc1N1CC2CC(C1)c1cccc(=O)n1C2 (stereo unspecified) | 4.6% | 20.6µM* | -3.4% | 10.3µM* | -16.3% | -2.4
CN(C)c1ccc(CNC(=O)Cn2c(=O)oc3cc(S(=O)(=O)NCc4ccccc4)ccc32)cc1 | 6.6% | ? | 0.0% | ? | -34.5% | ·
O=C(O)c1cc(Cl)ccc1Cl | 14.4% | · | · | · | · | ·
COC(=O)C1=C(c2ccc(Cl)c(C(F)(F)F)c2)C[C@@H]2CC[C@H]1N2C(=O)N1CCOCC1 | 0.5% | 6.51µM* | ? | 4.61µM* | 3.2% | -1.1
CCC(C)C1O[C@]2(C=CC1C)CC1CC(C/C=C(\C)[C@H](OC3CC(OC)C(O[C@H]4CC(OC)[C@@H](O)C(C)O4)C(C)O3)[C@@H](C)/C=C/C=C3\COC4C(O)C(C)=C[C@H](C(=O)O1)[C@@]34O)O2 (stereo partly specified) | 7.7% | · | · | · | · | ·
Cc1cc(OC(=O)N(C)C)nn1C(=O)N(C)C | 5.6% | · | · | · | · | ·
